Screens: PubChem, National Center for Advancing Translational Sciences (NCATS)
Luciferase inh = inhibitors of firefly luciferase; purified firefly luciferase, luminescence, 8 min; Potency, µM (series often up to 57.1 µM), hits mostly inhibitors; actives 2.2% (n = 72,000); AID 411; note: nearly all actives have a fitted effect of over 40% in size
Target sequence (P08659 whole entry, looked up): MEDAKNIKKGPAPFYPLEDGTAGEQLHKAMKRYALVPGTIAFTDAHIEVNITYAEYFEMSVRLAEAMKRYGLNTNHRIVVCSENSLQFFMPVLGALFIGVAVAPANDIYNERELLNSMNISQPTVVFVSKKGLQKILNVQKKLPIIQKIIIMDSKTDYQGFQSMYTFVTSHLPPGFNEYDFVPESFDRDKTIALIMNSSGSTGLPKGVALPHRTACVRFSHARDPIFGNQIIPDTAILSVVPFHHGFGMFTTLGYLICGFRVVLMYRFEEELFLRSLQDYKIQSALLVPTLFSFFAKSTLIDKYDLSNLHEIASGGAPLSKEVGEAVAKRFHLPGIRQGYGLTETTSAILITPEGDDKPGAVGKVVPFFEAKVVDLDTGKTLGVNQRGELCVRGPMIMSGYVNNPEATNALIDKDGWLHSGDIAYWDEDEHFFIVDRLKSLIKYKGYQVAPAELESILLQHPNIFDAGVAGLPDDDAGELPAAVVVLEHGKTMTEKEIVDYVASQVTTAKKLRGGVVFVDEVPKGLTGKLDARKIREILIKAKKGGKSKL
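Firefly luciferase (PKLight detection mix) with 10 uM ATP in pH 7.2 imidazole buffer (KCl, MgCl2, Tween 20, BSA). Compounds tested across a concentration series (qHTS). Luminescence read after 8 min at ambient temperature.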
p53ts 32C kill = kills p53ts cells at the permissive temperature | H1299-p53A138V at 32C, ATP luminescence viability, 24 h | Potency, µM (top dose mostly 46.1 µM), usual class: cytotoxic | actives 0.93% (n = 130,000) | AID 924; note: nearly all actives have a fitted effect of over 55% in size
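H1299-p53 A138V cells (temperature-sensitive p53) exposed 24 h to up to 46 uM compound at 32C, where p53 is wild-type in conformation. Viability read as ATP luminescence and normalised to DMSO and 100 uM tamoxifen. AC50 fitted with the Hill equation.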
p53ts 39C tox = p53ts cell cytotoxicity, nonpermissive temperature; Potency, µM (top dose mostly 46.1 µM), most hits filed as cytotoxic; actives 1.5% (n = 130,000); H1299-p53A138V viability at 39C, ATP luminescence, 24 h; note: nearly all actives have a fitted effect of over 55% in size
Of the large screens only hits and unclear results are named; the others gave an inactive call. An excerpt weighted towards active compounds, which were near 2.6% of everything screened. Calls come from the whole dose curve; as a rule, active = well fitted curve in the direction sought with a large enough effect; inconclusive = small, poorly fitted or top-dose-only effect, or another doubt; inactive = no such curve, though single readings can be large; an effect the other way counts as inactive or inconclusive.

Cc1cccc(Nc2nnc(SCc3cn4ccsc4n3)s2)c1	Luciferase inh 32µM
Cc1ccc(NCc2nc3ccccc3n2C)cc1	Luciferase inh 13µM, p53ts 32C kill inconclusive, p53ts 39C tox inconclusive
Cc1ccc(CN(Cc2cccn2-c2nnc(N3CCCC3=O)s2)C(=O)Nc2ccccc2Cl)cc1	none (no result: Luciferase inh)
COc1ccc2cc3c(N)c(C(=O)N4CCCC4)sc3nc2c1	Luciferase inh inconclusive, p53ts 39C tox inconclusive
COCCn1c(C)cc(C(=O)CSc2nnc3ccccn23)c1C	Luciferase inh 10µM, p53ts 32C kill inconclusive, p53ts 39C tox inconclusive
COc1ccc(C(=O)Nc2nc3c(s2)CCCC3)cc1Cl	none (no result: Luciferase inh)
CCCC(=O)Nc1cnc(NC(=O)c2cccc(F)c2)cc1C	Luciferase inh 25.1µM, p53ts 32C kill inconclusive, p53ts 39C tox inconclusive
O=C1C(C=NCCCN2CCOCC2)=C(O)c2ccccc21	none
COc1ccc(-c2noc(CSc3nnc(Cc4ccccc4)n3-c3cccc(C)c3)n2)cc1	none (no result: Luciferase inh)
CC(C)OCCCNc1ncnc2c1cnn2-c1ccccc1	Luciferase inh 4µM (no result: p53ts 32C kill, p53ts 39C tox)
S=C(Nc1ccccn1)c1ccccn1	Luciferase inh 20µM, p53ts 32C kill inconclusive, p53ts 39C tox inconclusive
CCOc1ccc(C(=O)Nc2cccc(-c3nc4cccnc4s3)c2C)cc1OCC	none (no result: Luciferase inh)
c1ccc2c(NC3CCNCC3)nc(-c3ccoc3)nc2c1	none
Cc1ccc(OCC(=O)Nc2ccc3nn(-c4ccc(C)cc4)nc3c2)cc1	none (no result: Luciferase inh)
Cn1c(SCc2nc3ccccc3n2CCO)nc2ccccc21	none
NCCCCCCCCCCNS(=O)(=O)c1cccc2c(Cl)cccc12	p53ts 32C kill 25µM, p53ts 39C tox 16µM
CC(=O)N1CCN(c2ccc(NCc3ccc(C)s3)cc2)CC1	none
COc1ccc(NC(=O)CC2C(=O)N(c3ccc(F)cc3)C(=O)N2Cc2ccc3c(c2)OCO3)cc1 (centres undefined)	none (no result: Luciferase inh)
Oc1ccc(Cl)cc1-c1cc(-c2ccccc2Cl)[nH]n1	none (no result: Luciferase inh)
CCOC(=O)c1c(C)nc(-c2ccccc2)nc1NC(C)=O	none
COc1cccc(CNc2ccc3c(c2)ncn3C(C)C)c1OC	Luciferase inh 13µM, p53ts 32C kill inconclusive
Cc1ccc2nc3c(cc2c1)c(NC(=O)c1cccnc1)nn3C	Luciferase inh 13µM
CC1=C(C(=O)Nc2ccc(C)cc2C)C(c2ccc(Br)cc2)n2ncc(C(=O)Nc3cccc(C)c3)c2N1 (centres undefined)	none (no result: Luciferase inh)
CCCCN(C)C(=O)Cn1c(SCC(=O)Nc2ccc(C)c(C)c2)nc2ccccc21	none (no result: Luciferase inh)
COC(=O)c1ccccc1NC(=O)C1=CC(c2ccc(C)cc2)=NS(=O)(=O)N1C	none (no result: Luciferase inh)
Cc1ccc(-c2nnc(-c3cccc(Br)c3)o2)cc1	none (no result: p53ts 32C kill, p53ts 39C tox)
Cc1cccc(NC(=O)Nc2ccc(Br)cc2)n1	none (no result: Luciferase inh)
O=C(NCCc1ccc(Cl)cc1)c1ccc2c(c1)nc1n2CCOC1	none (no result: Luciferase inh)
CC(C)(C)NS(=O)(=O)c1ccc2nc(NC(=O)c3cccnc3)sc2c1	none (no result: Luciferase inh)
CCCCn1c(=N)n(CCCOc2ccc(F)cc2)c2ccccc21	p53ts 32C kill inconclusive, p53ts 39C tox 10µM (no result: Luciferase inh)
O=C(CSc1nc(=O)n(Cc2ccco2)c2c1CCC2)NCc1ccccc1Cl	none (no result: Luciferase inh)
CCNC(=O)[C@H](C)/C=C/C(NC(=O)OCc1ccccc1)c1ccc(C(=O)OC)cc1 (some centres undefined)	none (no result: Luciferase inh)
CCCCOC(=O)Nc1ccc(N2CCCCC2)cc1	Luciferase inh 13µM, p53ts 32C kill inconclusive, p53ts 39C tox inconclusive
CCCc1c(C(=O)OCC)[nH]c2c1C(=O)CCC2	none
COc1cccc(N2CCN(C(=O)c3cnn(-c4ccc(C)cc4C)c3C3CCN(C(=O)OC(C)(C)C)CC3)CC2)c1	none (no result: Luciferase inh)
O=C(c1cccc(F)c1)N1CCc2ccccc21	none
CCOc1nc(-c2ccccc2)ccc1-c1noc(-c2ccc(C)cc2)n1	none (no result: Luciferase inh)
Cc1cc(C)n(CC(=O)N2c3ccccc3Sc3ccccc32)n1	none (no result: p53ts 32C kill, p53ts 39C tox)
COc1ccc(CNC(=O)c2ccc(N3CCCC3)c(NC(=O)NCc3ccc(F)cc3)c2)cc1	none (no result: Luciferase inh)
COc1ccc(-c2cn3nc(SCC(=O)Nc4cc(C)cc(C)c4)ccc3n2)cc1	none (no result: Luciferase inh)
O=[N+]([O-])c1ccc(O)c(/C=N/Nc2ccccn2)c1	p53ts 39C tox 5.6µM (no result: Luciferase inh)
O=C(NCC(c1cccnc1)N1CCOCC1)C(=O)Nc1ccc(F)cc1 (centres undefined)	none (no result: Luciferase inh)
Cc1ccc(CNS(=O)(=O)c2cc3[nH]c(=O)c(=O)[nH]c3cc2C)cc1	none (no result: Luciferase inh, p53ts 39C tox)
CC1Cc2nc(SCC(=O)Nc3ccc4c(c3)OCCO4)n(C)c(=O)c2S1 (centres undefined)	none
Cc1ccc(SCc2cn3c(C)csc3n2)cc1	Luciferase inh 16µM, p53ts 32C kill inconclusive, p53ts 39C tox 13µM
O=C(O)c1ccc2nc(-c3cc4cc(Cl)ccc4oc3=O)[nH]c2c1	none (no result: Luciferase inh)
Cc1oc2ccc(O)c(CN3CCCC3)c2c1C(=O)Nc1ccccc1	none (no result: Luciferase inh)
COc1ccccc1CNc1nc(-c2ccco2)nn1C(=O)c1ccccc1[N+](=O)[O-]	p53ts 32C kill inconclusive (no result: Luciferase inh)
Cc1ccc(NC(=O)CSc2ncc3c(n2)-c2ccc(Cl)cc2N(C)S3(=O)=O)cc1F	none (no result: Luciferase inh)
COc1ccc(S(=O)(=O)Nc2cc3c(cc2NCc2ccccc2)n(C)c(=O)n3C)cc1	p53ts 39C tox inconclusive (no result: Luciferase inh)
O=C(NC1CCN(Cc2ccccc2)CC1)c1ccc(-n2c(=O)c(=O)[nH]c3ccccc32)cc1	none (no result: Luciferase inh)
COc1nc(C)ccc1-c1noc(-c2ccccn2)n1	Luciferase inh inconclusive, p53ts 32C kill 10µM, p53ts 39C tox 10µM
COc1ccc(NC(=O)C2CCN(S(=O)(=O)c3cccc(-c4noc(C)n4)c3)CC2)cc1OC	none (no result: Luciferase inh)
COC(=O)c1ccc(NC(=O)NC(C)c2c(-n3cccc3)sc(C)c2C)cc1 (centres undefined)	p53ts 39C tox inconclusive (no result: Luciferase inh)
Cc1ccc(C2c3c(-c4ccccc4O)n[nH]c3C(=O)N2CCc2ccccc2)cc1 (centres undefined)	p53ts 32C kill 12.6µM, p53ts 39C tox 31.6µM (no result: Luciferase inh)
O=S(=O)(NCc1ccccc1)c1ccc2[nH]c3c(c2c1)CCCCC3	p53ts 39C tox 31.6µM (no result: Luciferase inh)
Cc1cc(NC(=O)c2ccccc2)ncc1NC(=O)c1ccco1	Luciferase inh 25.1µM, p53ts 32C kill inconclusive, p53ts 39C tox inconclusive
CCc1ccc(-n2c(SCc3ccccc3C)nc3[nH]ncc3c2=O)cc1	p53ts 32C kill inconclusive, p53ts 39C tox 25µM (no result: Luciferase inh)
COc1ccc(NC(=O)Nc2cccc(C)n2)cc1	Luciferase inh 15.8µM
COc1ccc(F)cc1S(=O)(=O)NCC(c1ccco1)S(=O)(=O)c1cccs1 (centres undefined)	none (no result: Luciferase inh)
COc1ccc(-n2nnnc2S(=O)(=O)Cc2ccc(C(=O)O)cc2)cc1	none
Cc1ccccc1CSc1ccc(-c2cccs2)nn1	p53ts 32C kill inconclusive, p53ts 39C tox 11µM (no result: Luciferase inh)
CCN(C(=O)Cc1cccs1)c1nnc(-c2cc(OC)c(OC)c(OC)c2)s1	none
O=C(N/N=C/c1sc2ccccc2c1O)c1ccccc1	p53ts 39C tox 7.1µM (no result: Luciferase inh, p53ts 32C kill)
CCCCOc1ccc(C(=O)N2CCN(CCc3ccncc3)CC2)cc1	none (no result: Luciferase inh)
Cc1cc(NC(=O)c2ccc(S(=O)(=O)N(C)C)cc2)no1	none
COc1ccccc1CN1CCCC2(CCN(S(C)(=O)=O)CC2)C1	none
CCOc1ccc(-n2nc3ccc(NC(=O)COc4ccccc4)cc3n2)cc1	none (no result: Luciferase inh)
Cc1ccc(C(=O)Nc2ccc3c(c2)CCC3)o1	p53ts 32C kill 13µM, p53ts 39C tox inconclusive (no result: Luciferase inh)
O=C(CC(Nc1ccc(F)cc1)C(=O)OCC(=O)c1cccs1)c1ccccc1 (centres undefined)	none (no result: Luciferase inh, p53ts 32C kill)
